For six molecules, growth inhibition results are on record in PubChem BioAssay (NCI).

Compounds without any hit were thinned out: in the full panel of roughly 79,000, 15% have a hit. Values without a mark were called inactive. Active and inactive are the calls of the source. Rule as the data show it: active = growth inhibition above about 70%; inactive = the rest.

The nature of assay [1]: NCI Yeast Anticancer Drug Screen. Data for the rad50 strain (AID 155).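 Also: 0% = growth of vehicle-only cultures of the same strain.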 The note with it: S. cerevisiae rad50 strain growth inhibition, stronger effect = higher value. An outline of the steps: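 Compounds were tested on a yeast strain with an engineered DNA damage repair alteration; the reported value is growth inhibition normalised to vehicle treatment.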
Assay [2] can be described thus: NCI Yeast Anticancer Drug Screen. Data for the mec2-1 strain (AID 157). The settings on record: S. cerevisiae mec2-1 strain, stronger effect = higher value. An outline of the steps:
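Yeast mec2-1 mutant treated with compound. Readout: growth inhibition vs vehicle controls.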

Assay [3] can be described thus: NCI Yeast Anticancer Drug Screen. Data for the sgs1 mgt1 strain (AID 161).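 Also: 0% = growth of cultures given vehicle only.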 The settings on record: S. cerevisiae sgs1 mgt1 strain, stronger effect = higher value. In short, it runs like this:
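Inhibition of yeast growth, normalised to vehicle-treated controls, is reported for a strain bearing genetic alterations in DNA damage repair.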

Assay [4] is described as follows: NCI Yeast Anticancer Drug Screen. Data for the cln2 rad14 strain (AID 165).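 Also: 0% = growth equal to vehicle treated cultures.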 The note with it: S. cerevisiae cln2 rad14 strain, stronger effect = higher value. An outline of the steps: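 cln2 rad14 yeast strain; compound exposure; growth inhibition read vs vehicle controls.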
Assay [5] in a line: NCI Yeast Anticancer Drug Screen. Data for the bub3 strain (AID 167). The note with it: S. cerevisiae bub3 mutant strain, stronger effect = higher value. An outline of the steps:
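Growth of a checkpoint-deficient yeast mutant is measured after compound exposure. Values represent inhibition relative to vehicle.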

Assay [6] in a line: NCI Yeast Anticancer Drug Screen. Data for the mlh1 rad18 strain (AID 175). The settings on record: S. cerevisiae mlh1 rad18 strain growth inhibition, stronger effect = higher value. In short, it runs like this: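 Yeast w/ defined DNA-repair lesions; compound exposure; growth vs vehicle controls → % inhibition.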
[7] abbreviates: at 5.0 µM (retest, dose inferred, filed as 0.5).
Setting [8] is: at 50.0 µM (retest, dose inferred, filed as 5.0).

As to `O=S1(=O)c2ccccc2C(=NO)c2ccccc21`, the growth inhibition in assay [1] (setting [7]) is -5%; in assay [1] (setting [8]), -9%; in assay [1] (at 50.0 µM), -7.95%; in assay [2] (setting [7]) it was -3%; in assay [2] (setting [8]), -26%; in assay [2] (at 50.0 µM), 13.2%. Also, the growth inhibition in assay [3] (setting [7]) was -7%; in assay [3] (setting [8]), -21%; in assay [3] (at 50.0 µM), -15.4%; in assay [4] (setting [7]), 3%; in assay [4] (setting [8]), 0%; in assay [4] (at 50.0 µM), 66%. Besides, the growth inhibition is -1% in assay [5] (setting [7]); -17% in assay [5] (setting [8]); 7.7% in assay [5] (at 50.0 µM); -3% in assay [6] (setting [7]); -21% in assay [6] (setting [8]); -3.55% in assay [6] (at 50.0 µM).

`O=C1CSC(c2ccc([N+](=O)[O-])cc2)N1c1ccc(-c2ccc(-n3c(-c4ccccc4)nc4ccccc4c3=O)cc2)cc1` (stereo not drawn): the growth inhibition in assay [1] (setting [7]) is -1%; in assay [1] (setting [8]), 91% (active); in assay [1] (at 50.0 µM), 85.2% (active); in assay [2] (setting [7]), 13%; in assay [2] (setting [8]), 79% (active); in assay [2] (at 50.0 µM), 84.4% (active). The growth inhibition is 14% in assay [3] (setting [7]); 93% (active) in assay [3] (setting [8]); 94% (active) in assay [3] (at 50.0 µM); 31% in assay [4] (setting [7]); 75% (active) in assay [4] (setting [8]); 72.5% (active) in assay [4] (at 50.0 µM). The growth inhibition was -14% in assay [5] (setting [7]); 95% (active) in assay [5] (setting [8]); 95.2% (active) in assay [5] (at 50.0 µM); 19% in assay [6] (setting [7]); 96% (active) in assay [6] (setting [8]); 94.8% (active) in assay [6] (at 50.0 µM).

For the molecule `Cc1ccccc1NC(=S)N/N=C(/c1ccccc1)c1ccccn1`, the growth inhibition in assay [1] (setting [7]) is 5%; in assay [1] (setting [8]), 94% (active); in assay [1] (at 50.0 µM), 53.9%; in assay [2] (setting [7]) it was -17%; in assay [2] (setting [8]), 92% (active); in assay [2] (at 50.0 µM), 61%. In addition, the growth inhibition in assay [3] (setting [7]) was 26%; in assay [3] (setting [8]), 92% (active); in assay [3] (at 50.0 µM), 69.7%; in assay [4] (setting [7]), -38%; in assay [4] (setting [8]), 91% (active); in assay [4] (at 50.0 µM) it was 68.4%. The growth inhibition is -47% in assay [5] (setting [7]); 92% (active) in assay [5] (setting [8]); 76.3% (active) in assay [5] (at 50.0 µM); 26% in assay [6] (setting [7]); 92% (active) in assay [6] (setting [8]); 75.4% (active) in assay [6] (at 50.0 µM).

Regarding `CCOC(=O)c1cc(Cc2ccccc2)c(=O)n(C)c1-c1ccccc1`, the growth inhibition in assay [1] (setting [7]) is 4%; in assay [1] (setting [8]), 75% (active); in assay [1] (at 50.0 µM) it was 72% (active); in assay [2] (setting [7]) it was -3%; in assay [2] (setting [8]), 83% (active); in assay [2] (at 50.0 µM), 3.1%. Also, the growth inhibition in assay [3] (setting [7]) was 0%; in assay [3] (setting [8]), 85% (active); in assay [3] (at 50.0 µM), 93% (active); in assay [4] (setting [7]) it was 7%; in assay [4] (setting [8]), 46%; in assay [4] (at 50.0 µM), -5.4%. Also, the growth inhibition was 5% in assay [5] (setting [7]); 84% (active) in assay [5] (setting [8]); 85.3% (active) in assay [5] (at 50.0 µM); 2% in assay [6] (setting [7]); 86% (active) in assay [6] (setting [8]); 50.1% in assay [6] (at 50.0 µM).

As for `Cn1c(C2CCC(=O)N2Cc2ccccc2)n[nH]c1=S` (stereo not drawn), the growth inhibition is 1% in assay [1] (setting [7]); 0% in assay [1] (setting [8]); 55.5% in assay [1] (at 50.0 µM); -1% in assay [2] (setting [7]); -3% in assay [2] (setting [8]); 22.4% in assay [2] (at 50.0 µM). Besides, the growth inhibition is 4% in assay [3] (setting [7]); -2% in assay [3] (setting [8]); 74.4% (active) in assay [3] (at 50.0 µM); 2% in assay [4] (setting [7]); 3% in assay [4] (setting [8]); -1.85% in assay [4] (at 50.0 µM). The growth inhibition is 3% in assay [5] (setting [7]); -2% in assay [5] (setting [8]); 62.5% in assay [5] (at 50.0 µM); 1% in assay [6] (setting [7]); -4% in assay [6] (setting [8]); 89.5% (active) in assay [6] (at 50.0 µM).

Regarding `CCCOC(=O)CCCC(=O)N(CC)CC`, the growth inhibition is 1% in assay [1] (setting [7]); -10% in assay [1] (setting [8]); 10.7% in assay [1] (at 50.0 µM); 0% in assay [2] (setting [7]); 1% in assay [2] (setting [8]); -7.7% in assay [2] (at 50.0 µM). The growth inhibition in assay [3] (setting [7]) was 0%; in assay [3] (setting [8]) it was -9%; in assay [3] (at 50.0 µM), -25.1%; in assay [4] (setting [7]) it was -5%; in assay [4] (setting [8]) it was 0%; in assay [4] (at 50.0 µM) it was 71.5% (active). Further, the growth inhibition was -4% in assay [5] (setting [7]); -3% in assay [5] (setting [8]); -0.6% in assay [5] (at 50.0 µM); -5% in assay [6] (setting [7]); -11% in assay [6] (setting [8]); 19.5% in assay [6] (at 50.0 µM).
